Several values for one entry are separate records, joined by “and”; a condition that tells them apart may be missing. Equal entries are not always repeated. Results filed as inconclusive are left out. Entries that show only a call come without a potency. A structure can be active in one record and inactive in another. Activity calls are given as the source filed them. Unless noted, calls follow the shape of the full dose curve.
Assays:
[1] = Nuclear factor erythroid 2-related factor 2/antioxidant responsive element (Nrf2/ARE) small molecule agonists: qHTS cell viability counter screen in human keratinocytes (AID 1919968; active = well fitted curve in the direction sought with a large enough effect in the repeat runs; an effect the other way counts as inactive or inconclusive; also: nearly all actives have a fitted effect of over 55% in size)
Summary of the method: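 KeratinoSens cells (HaCaT keratinocytes stably carrying an ARE-luciferase reporter) were seeded at 1,500 cells/well and rested 5 h at 37 C/5% CO2. They were then exposed to compounds in DMSO for 23 h. Viability was read by CellTiter-Fluor fluorescence after 1 h.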

[2] = Nuclear factor erythroid 2-related factor 2/antioxidant responsive element (Nrf2/ARE) small molecule agonists: luciferase reporter gene qHTS assay in human keratinocytes (AID 1919969); also: nearly all actives have a fitted effect of over 35% in size; also: potency is read from the fitted curve at half-maximal effect
[3] = target: Gonadotropin-releasing hormone receptor (Homo sapiens) (UniProt P30968); experiment: Human gonadotropin-releasing hormone receptor (GnRHR) small molecule agonists, calcium flux assay in GnRHR-HEK293 cells (AID 1920063); also: nearly all actives have a fitted effect of over 35% in size
Sequence of Gonadotropin-releasing hormone receptor (Homo sapiens) (P30968 whole entry, looked up): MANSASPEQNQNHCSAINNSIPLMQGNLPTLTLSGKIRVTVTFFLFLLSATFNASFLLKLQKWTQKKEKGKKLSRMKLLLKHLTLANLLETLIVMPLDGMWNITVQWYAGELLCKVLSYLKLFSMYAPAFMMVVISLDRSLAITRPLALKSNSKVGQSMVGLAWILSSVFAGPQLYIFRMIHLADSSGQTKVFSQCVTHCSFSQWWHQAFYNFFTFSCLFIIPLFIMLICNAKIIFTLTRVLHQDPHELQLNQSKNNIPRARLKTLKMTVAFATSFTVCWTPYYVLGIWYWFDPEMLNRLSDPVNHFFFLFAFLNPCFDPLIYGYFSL
Summary of the method: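 HEK293 cells stably expressing human GnRHR were plated 18 h at 37 °C, loaded with calcium dye 1 h at 37 °C, then given compound in agonist mode; fluorescence (Ex/Em 480/540) read kinetically for 3 min at 1 s intervals.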

[4] = target: KiSS-1 receptor (Homo sapiens) (UniProt Q969F8); experiment: Human kisspeptin (KISS1R) small molecule agonists, calcium flux assay in KISS1R-HEK293 cells (AID 1920064; active = well fitted curve in the direction sought with a large enough effect in the repeat runs; an effect the other way counts as inactive or inconclusive)
Sequence of KiSS-1 receptor (Homo sapiens) (Q969F8 whole entry, looked up): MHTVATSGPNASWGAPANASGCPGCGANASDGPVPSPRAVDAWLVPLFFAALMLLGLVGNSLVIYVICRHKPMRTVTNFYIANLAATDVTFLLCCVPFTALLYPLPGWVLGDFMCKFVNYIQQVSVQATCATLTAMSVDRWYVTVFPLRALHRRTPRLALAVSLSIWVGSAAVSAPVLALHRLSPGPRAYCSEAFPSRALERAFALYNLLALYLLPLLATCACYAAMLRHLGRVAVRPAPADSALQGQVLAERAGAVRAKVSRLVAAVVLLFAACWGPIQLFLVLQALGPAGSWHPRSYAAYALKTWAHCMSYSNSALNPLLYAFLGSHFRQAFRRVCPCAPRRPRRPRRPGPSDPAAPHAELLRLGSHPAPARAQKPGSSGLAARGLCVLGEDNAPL
Summary of the method: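 HEK293 cells stably expressing human KISS1R were plated 18 h at 37 °C, loaded with calcium dye for 1 h at 37 °C, then given compound by pin tool. Fluorescence (Ex/Em 480/540) was read kinetically for 3 min.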

[5] = G protein-coupled receptor (GPCR) small molecule agonists, calcium flux assay: HEK293 wild type cell line counter screen (AID 1920065)
Summary of the method: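 Cells were plated and cultured 18 h at 37 C/5% CO2, then loaded with calcium dye for 1 h at 37 C. Compounds in DMSO were pin-transferred in agonist mode, and fluorescence (Ex/Em 480/540) was read kinetically for 3 min at 1 s intervals.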

[6] = p53 small molecule agonists, cell-based qHTS assay with human liver microsomes (AID 1963577);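 also: p53 response element beta-lactamase reporter cells with liver microsomes plus NADPH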
Summary of the method: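 Metabolically competent format: test substances, human liver microsomes and NADPH (both 0.5 mg/mL final) incubated with p53RE-bla cells 16 h at 37 C. Beta-lactamase reporter signal then quantified by fluorescence.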

[7] = p53 small molecule agonists, cell-based qHTS assay with rat liver microsomes (AID 1963578)
Summary of the method: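 Each plate received p53RE-bla cells, then compound, then rat liver microsomes and NADPH (both 0.5 mg/mL final). Plates were held 16 h at 37 C, and beta-lactamase activity was detected with LiveBLAzer over 2 h.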

[8] = p53 small molecule agonists, cell-based qHTS assay with human liver microsomes: qHTS cell viability counter screen (AID 1963579); also: nearly all actives have a fitted effect of over 45% in size; also: potency is read from the fitted curve at half-maximal effect
Summary of the method: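 Tox21 library compounds, delivered from DMSO stocks, were tested on p53RE-bla cells together with 0.5 mg/mL human liver microsomes and 0.5 mg/mL NADPH (final) over 16 h at 37 C; CellTiter-Glo luminescence served as the cytotoxicity measure.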

[9] = p53 small molecule agonists, cell-based qHTS assay with rat liver microsomes: qHTS cell viability counter screen (AID 1963580); also: nearly all actives have a fitted effect of over 45% in size
Summary of the method: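 Viability is assessed in parallel with the p53 reporter read: HCT-116 p53RE-bla cells receive compounds plus rat microsomes and NADPH (0.5 mg/mL final apiece), incubate 16 h at 37 C, and then CellTiter-Glo luminescence is recorded.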

[10] = p53 small molecule agonists, cell-based qHTS assay: qHTS cell viability counter screen (AID 1963581); also: nearly all actives have a fitted effect of over 45% in size
Summary of the method: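 p53RE-bla HCT-116 cells were exposed to compounds for 16 h at 37 C; after the beta-lactamase FRET read in the same wells, CellTiter-Glo was added and luminescence (intracellular ATP) read after 30 min at room temperature.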

[11] = cAMP Responsive Elements (CRE) small molecule agonists, cell-based qHTS assay (AID 1963590)
Summary of the method: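 CRE-bla HEK 293T cells in DMEM with 10% dialyzed FBS, NEAA, pyruvate and 25 mM HEPES were plated 18 h at 37 C/5% CO2, then exposed to compounds in DMSO for 3 h before LiveBLAzer B/G FRET substrate addition.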

[12] = cAMP Responsive Elements (CRE) small molecule antagonists, cell-based qHTS assay (AID 1963591; active = well fitted inhibition curve with a large enough effect in the signal ratio in the repeat runs, not every such curve was filed as active; the % refers to the signal ratio)
Summary of the method: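 CRE-bla HEK293T cells were plated 18 h at 37 °C/5% CO2, pinned with compound in DMSO, then stimulated with NKH477 at 0.25 uM final for 3 h. LiveBLAzer B/G FRET substrate was added and plates incubated 2 h at room temperature.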

[13] = target: Beta-2 adrenergic receptor (Homo sapiens) (UniProt P07550); experiment: Adrenergic beta2 receptor (ADRB2) small molecule antagonists, cell-based qHTS assay (AID 1963592); also: nearly all actives have a fitted effect of over 50% in size; also: potency is read from the fitted curve at half-maximal effect
Sequence of Beta-2 adrenergic receptor (Homo sapiens) (P07550 whole entry, looked up): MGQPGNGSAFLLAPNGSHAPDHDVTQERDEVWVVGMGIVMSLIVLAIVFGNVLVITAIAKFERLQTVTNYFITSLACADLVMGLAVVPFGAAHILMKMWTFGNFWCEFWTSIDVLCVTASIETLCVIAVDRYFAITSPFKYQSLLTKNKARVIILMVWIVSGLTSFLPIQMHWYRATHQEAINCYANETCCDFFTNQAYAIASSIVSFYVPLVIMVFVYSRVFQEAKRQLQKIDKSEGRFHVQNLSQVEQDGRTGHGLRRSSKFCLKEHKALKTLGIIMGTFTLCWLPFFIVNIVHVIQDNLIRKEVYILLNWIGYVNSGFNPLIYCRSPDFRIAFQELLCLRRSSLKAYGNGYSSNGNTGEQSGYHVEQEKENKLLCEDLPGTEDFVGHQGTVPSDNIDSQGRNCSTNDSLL
Summary of the method: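 Cells (CHO, stable ADRB2 overexpression) incubated 18-20hr at 37C; compounds added from DMSO; agonist mix (1nM isoproterenol, 100uM IBMX, 25uM Ro-20-1724) added; 0.5hr RT; d2-cAMP and anti-cAMP-cryptate added; 1hr RT; 665/615 nm read.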

[14] = target: Beta-2 adrenergic receptor (Homo sapiens) (UniProt P07550); experiment: Adrenergic beta2 receptor (ADRB2) small molecule agonists, cell-based qHTS assay (AID 1963593);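 also: CHO cells stably overexpressing human ADRB2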
Summary of the method: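 CHO cells stably over-expressing ADRB2 were plated overnight at 37C, then dosed with compounds plus a stimulation mix containing 100uM IBMX and 25uM Ro-20-1724 for 0.5hr at room temperature. cAMP was measured by HTRF competition, 1hr.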

[15] = target: D(2) dopamine receptor (Homo sapiens) (UniProt P14416); experiment: Dopamine D2 receptor (DRD2) small molecule agonists, cell-based qHTS assay (AID 1963594); also: nearly all actives have a fitted effect of over 35% in size
Sequence of D(2) dopamine receptor (Homo sapiens) (P14416 whole entry, looked up): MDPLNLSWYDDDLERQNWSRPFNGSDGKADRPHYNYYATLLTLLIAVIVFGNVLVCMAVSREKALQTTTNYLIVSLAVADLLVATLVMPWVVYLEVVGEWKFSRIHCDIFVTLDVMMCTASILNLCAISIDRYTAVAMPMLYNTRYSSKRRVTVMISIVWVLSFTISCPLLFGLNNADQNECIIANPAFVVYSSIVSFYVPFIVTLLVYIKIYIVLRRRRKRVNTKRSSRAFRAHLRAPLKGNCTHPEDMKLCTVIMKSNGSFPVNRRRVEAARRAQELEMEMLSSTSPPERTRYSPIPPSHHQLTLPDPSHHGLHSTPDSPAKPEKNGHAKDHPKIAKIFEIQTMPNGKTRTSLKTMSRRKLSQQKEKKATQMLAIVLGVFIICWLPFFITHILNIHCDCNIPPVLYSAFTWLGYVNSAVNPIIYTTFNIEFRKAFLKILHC
Summary of the method: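 HEK293 cells stably expressing human DRD2, pre-treated with PDE inhibitor Ro20-1724 (0.1 mM final) and compound 10 min at room temperature, then stimulated with NKH477 (200nM […]) for 30 min. cAMP read by HTRF (665/620 nm).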

[16] = target: D(2) dopamine receptor (Homo sapiens) (UniProt P14416); experiment: Dopamine D2 receptor (DRD2) small molecule antagonists, cell-based qHTS assay (AID 1963595; active = well fitted inhibition curve with a large enough effect in the signal ratio in the repeat runs, with a control signal flat; the % refers to the signal ratio)
Summary of the method: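 Antagonist mode in DRD2-HEK293 cells: after compound addition with 0.1 mM Ro20-1724, cells received quinpirole (12 nM) and NKH477 (200 nM) for 30 min at room temperature; HTRF cAMP read after 1 h detection.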

[17] = target: 5-hydroxytryptamine receptor 2A (Homo sapiens) (UniProt P28223); experiment: 5-hydroxytryptamine receptor 2A (HTR2A) small molecule agonists, cell-based qHTS assay (AID 1963587); also: nearly all actives have a fitted effect of over 30% in size
Sequence of 5-hydroxytryptamine receptor 2A (Homo sapiens) (P28223 whole entry, looked up): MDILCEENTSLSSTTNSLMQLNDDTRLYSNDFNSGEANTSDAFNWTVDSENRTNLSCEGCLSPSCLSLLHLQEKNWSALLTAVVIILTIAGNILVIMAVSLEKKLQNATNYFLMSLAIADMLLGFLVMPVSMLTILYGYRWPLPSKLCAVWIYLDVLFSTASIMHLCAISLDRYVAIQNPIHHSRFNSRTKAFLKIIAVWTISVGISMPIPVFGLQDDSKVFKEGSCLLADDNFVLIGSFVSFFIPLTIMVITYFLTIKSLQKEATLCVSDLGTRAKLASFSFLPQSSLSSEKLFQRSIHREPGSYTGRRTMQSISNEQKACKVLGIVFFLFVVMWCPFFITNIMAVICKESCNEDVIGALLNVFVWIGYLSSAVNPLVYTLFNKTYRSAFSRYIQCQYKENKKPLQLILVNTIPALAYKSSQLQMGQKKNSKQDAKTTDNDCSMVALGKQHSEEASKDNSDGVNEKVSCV
Summary of the method: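 CHO cells stably expressing human HTR2A, plated 18 h, loaded with calcium dye 1 h at 37 C. Agonist mode: compounds added and intracellular calcium fluorescence recorded kinetically for 2 min at 1 sec intervals.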

[18] = target: Muscarinic acetylcholine receptor M1 (Homo sapiens) (UniProt P11229); experiment: Cholinergic receptor muscarinic 1 (CHRM1) small molecule antagonists, cell-based qHTS assay (AID 1963588); also: nearly all actives have a fitted effect of over 40% in size
Sequence of Muscarinic acetylcholine receptor M1 (Homo sapiens) (P11229 whole entry, looked up): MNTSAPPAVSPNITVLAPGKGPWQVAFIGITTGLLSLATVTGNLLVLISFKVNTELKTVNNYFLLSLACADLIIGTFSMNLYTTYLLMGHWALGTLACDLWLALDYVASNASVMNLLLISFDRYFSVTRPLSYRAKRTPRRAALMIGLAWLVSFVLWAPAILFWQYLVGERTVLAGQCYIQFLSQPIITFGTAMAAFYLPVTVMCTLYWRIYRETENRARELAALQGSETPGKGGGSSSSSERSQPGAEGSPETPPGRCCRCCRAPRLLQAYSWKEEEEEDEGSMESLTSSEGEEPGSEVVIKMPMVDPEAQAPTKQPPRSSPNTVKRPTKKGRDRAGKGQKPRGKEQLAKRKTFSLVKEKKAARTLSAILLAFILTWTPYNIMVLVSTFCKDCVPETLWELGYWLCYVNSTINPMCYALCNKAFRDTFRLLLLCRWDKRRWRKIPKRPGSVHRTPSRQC
Summary of the method: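 CHRM1-CHO calcium-flux assay, antagonist mode. Cells were seeded 18 h, dye-loaded 1 h at 37 C and given compound for 5 min at RT, then acetylcholine was added at 50nM. FDSS fluorescence was read 3 min; 15 concentrations, three runs.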

[19] = target: Muscarinic acetylcholine receptor M1 (Homo sapiens) (UniProt P11229); experiment: Cholinergic receptor muscarinic 1 (CHRM1) small molecule agonists, cell-based qHTS assay (AID 1963589); also: nearly all actives have a fitted effect of over 35% in size
Summary of the method: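 CHO cells stably expressing human CHRM1, seeded 18 h at 37 C/5% CO2, dye-loaded 1 h at 37 C, then given compound in agonist mode; intracellular calcium fluorescence read kinetically at 1 s intervals. Fifteen concentrations, three independent runs.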

[20] = p53 small molecule agonists, cell-based qHTS assay (AID 1963582; active = well fitted activation curve with a large enough effect in the signal ratio in the repeat runs, not every such curve was filed as active; the % refers to the signal ratio)
Summary of the method: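 p53RE-bla beta-lactamase reporter cells rested 5 h at 37 C/5% CO2, then received compounds in DMSO by pin transfer and were incubated 16 h at 37 C. LiveBLAzer B/G FRET substrate was loaded for 2 h at room temperature before fluorescence reading.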

| SMILES | Potency [1] | Potency [2] | Potency [3] | Potency [4] | Potency [5] | Potency [6] | Potency [7] | Potency [8] | Potency [9] | Potency [10] | Potency [11] | Potency [12] | Potency [13] | Potency [14] | Potency [15] | Potency [16] | Potency [17] | Potency [18] | Potency [19] | Potency [20] |
| --- | --- | --- | --- | --- | --- | --- | --- | --- | --- | --- | --- | --- | --- | --- | --- | --- | --- | --- | --- | --- |
| Cc1nnc(NS(=O)(=O)c2ccc(N)cc2)s1 | inactive | inactive | inactive | inactive | inactive | inactive | inactive | inactive | inactive | inactive | inactive | inactive | inactive | inactive | inactive | inactive |  |  |  |  |
| CCCCC/C=C\C/C=C\CCCCCCCC(=O)OC | inactive | 27 µM (active) and 68.6 µM (active) | inactive | inactive | inactive | inactive | inactive | inactive and 51.3 µM (active) | inactive | inactive | inactive | inactive | inactive | inactive | inactive | inactive | inactive | inactive |  |  |
| CC1=C(/C=C/C(C)=C/C=C/C(C)=C/CO)C(C)(C)CCC1 | inactive | 69.4 µM (active) and 72.3 µM (active) | inactive | inactive | inactive | inactive | inactive | inactive | inactive | inactive |  |  | inactive | inactive |  | inactive |  | inactive | inactive |  |
| C=C(C)OC(C)=O | inactive | inactive | inactive | inactive | inactive | inactive | inactive | inactive | inactive | inactive | inactive | inactive | inactive |  | inactive | inactive | inactive | inactive | inactive |  |
| CNC[C@H](O)[C@@H](O)[C@H](O)[C@H](O)CO | inactive | inactive | inactive | inactive | inactive | inactive | inactive | inactive | inactive | inactive | inactive | inactive | inactive |  | inactive | inactive |  | inactive | inactive |  |
| Cc1ccncc1 | inactive | inactive | inactive | inactive | inactive | inactive | inactive | inactive | inactive | inactive | inactive | inactive | inactive |  | inactive | inactive | inactive | inactive |  |  |
| C[C@]12C=CC(=O)C=C1CC[C@@H]1[C@@H]2[C@@H](O)C[C@@]2(C)[C@H]1CC[C@]2(O)C(=O)CO | inactive | inactive | inactive | inactive | inactive | inactive | inactive | inactive | inactive | inactive | inactive | inactive |  | inactive | inactive | inactive |  |  |  |  |
| Fc1ccc(Br)cc1 | inactive | inactive | inactive | inactive | inactive | inactive | inactive | inactive | inactive | inactive | inactive | inactive | inactive | inactive | inactive | inactive |  | inactive | inactive |  |
| NCCN | inactive | inactive | inactive | inactive | inactive | inactive | inactive | inactive | inactive |  | inactive | inactive | inactive | inactive | inactive | inactive | inactive | inactive | inactive | inactive |
| CSc1ccc(Cl)cc1 | inactive | inactive | inactive | inactive | inactive | inactive | inactive | inactive | inactive |  | inactive | inactive | inactive | inactive | inactive | inactive | inactive | inactive | inactive | inactive |
| CC(=O)CCc1ccccc1 | inactive | inactive | inactive | inactive | inactive | inactive | inactive | inactive | inactive |  | inactive | inactive | inactive | inactive | inactive | inactive | inactive | inactive | inactive | inactive |
| CC(=O)C1=C(C)[C@@H]2C[C@@]3(C1)[C@H](C)CC[C@H]3C2(C)C | inactive | inactive | inactive | inactive | inactive | inactive | inactive | inactive | inactive |  | inactive | inactive | inactive | inactive | inactive | inactive | inactive | inactive | inactive | inactive |
| CCCc1c(OCCCCc2nn[nH]n2)ccc(C(C)=O)c1O | inactive | inactive | inactive | inactive | inactive | inactive | inactive | inactive | inactive | inactive |  |  | inactive |  | inactive | inactive | inactive | inactive | inactive |  |
| CC1=C(C)S(=O)(=O)CCS1(=O)=O | inactive | 6.73 µM (active) and 8.63 µM (active) | inactive | inactive | inactive | inactive | inactive | inactive | inactive | inactive |  | inactive | inactive and 13.7 µM (active) |  | inactive | inactive | inactive | inactive | inactive |  |
| OCC1CCCO1 (stereo not given) | inactive | inactive | inactive | inactive | inactive | inactive | inactive | inactive | inactive | inactive | inactive | inactive | inactive |  | inactive | inactive | inactive | inactive |  |  |

From PubChem BioAssay (Tox21)
